Active and inactive are the calls of the source. Rule for the calls: active = hit-call score of the fitted dose curve at least 0.9, where 1 is the maximum; inactive = score below 0.9.

The nature of this test: ATG_CRE_CIS: Attagene CIS-FACTORIAL HepG2 Assay for human cAMP Responsive Element (CRE) binding protein 3 (AID 2282926). Conditions: HepG2 CRE cis-reporter, Attagene multiplexed mRNA; actives raise or lower the signal. Here is the method:
ATG_CIS is a cell-based, multiplexed-readout assay that uses HepG2, a human liver cell line, with measurements taken at 24 hours after chemical dosing in a 24-well plate.ATG_CRE_CIS is one of 52 assay component(s) measured or calculated from the ATG_CIS assay. It is designed to make measurements of mRNA induction, a form of inducible reporter, as detected with fluorescence intensity signals by Reverse transcription polymerase chain reaction (RT-PCR) and Capillary electrophoresis technology.Data from the assay component ATG_CRE_CIS was analyzed into 1 assay endpoint. This assay endpoint, ATG_CRE_CIS, was analyzed with bidirectional fitting relative to DMSO as the negative control and baseline of activity. Using a type of inducible reporter, measures of mRNA for gain or loss-of-signal activity can be used to understand the reporter gene at the transcription factor-level as they relate to the gene CREB3. Furthermore, this assay endpoint can be referred to as a primary readout, because this assay has produced multiple assay endpoints where this one serves a reporter gene function. To generalize the intended target to other relatable targets, this assay endpoint is annotated to the dna binding intended target family, where the subfamily is basic leucine zipper.
Human liver HepG2 cells are transiently transfected with multiple reporter transcription units (MRTUs) in 6-well plates using FuGene 6 reagent (Roche; 3 ml FuGene/1 mg DNA). The MRTU constructs are regulated by a cis-regulating element (promoter). […] A major difference between the CIS and TRANS system is that in CIS activities of endogenous TFs are measured, whereas the TRANS assay evaluates changes in activities of exogenous, chimeric NR-Gal4 proteins. […] At the end of 24 hour incubation, total RNA was isolated using TriZol reagent (Invitrogen). The isolated RNA is then reverse-transcribed using oligo(dT) primer and Mo-MLV reverse transcriptase (Invitrogen) with DNAse I (Ambion) treatment for 30 min. The one-tenth of the produced cDNA was amplified by PCR using Taq DNA polymerase (Invitrogen) and two reporter sequence-specific primers. The PCR products were fluorescently labeled by primer extension with 6-arboxyfluorescein (6-FAM) 5'-labeled reporter sequence-specific primer (2 min at 95 C, 20 s at 68 C and 10 min at 72 C) and these products were digested with 5U of HpaI (New England Biolabs) for 2h at 37 C. The fragments were purified using Qiaquick PCR columns (Qiagen), analyzed on an ABI 3130xL genetic analyzer (Applied Biosystems) with peak positions identified by using a set of X-rhodamine (ROX)-labeled MapMarker1000 molecular weight standards (BioVentures). The raw capillary electrophoresis data was processed using Attagraph software (Attagene).
`O=C(O)CCN(C1(C(=O)NO)CCCC1)S(=O)(=O)c1ccc(Oc2ccc(F)cc2)cc1`: the call was inactive. One may read the AC50 as the concentration giving half of the maximal activity seen. With `Fc1ccccc1[C@@H](F)COC1CCC(Nc2ncnc3[nH]ncc23)CC1` (stereo not given in full), the AC50 is 25.5 µM (active).

Regarding `Cc1c(-c2cccnc2)c2ccccc2n1CCCCC(=O)O`, the call was inactive. Same read-out and setting: with `CNS(=O)(=O)c1cc(C(=O)N2CCC(CCN3C4CCC3CC(n3c(C)nc5ccccc53)C4)(c3cccc(F)c3)CC2)c(Cl)cc1F` (stereo not given) the entry was “inactive”; with `CC(C)CCCCCCOC(=O)c1ccc(C(=O)OCCCCCCC(C)C)c(C(=O)OCCCCCCC(C)C)c1`, “inactive”; with `COC(=O)c1c(Cl)c(Cl)c(C(=O)OC)c(Cl)c1Cl`, “inactive”. The same measure, in the same setting: the value for `CC(C)=CCCC(C)CCO` (stereo not given) was “inactive”. Take `COCCOc1cc2cc(C(=O)NC3CCN(C(C)C)CC3)n(CC(=O)Nc3ccc(Cl)cn3)c2cn1`: the AC50 was 100 µM (active). For `CCN(C(=O)c1cc(C)cc(OC[C@H](C)Nc2ccncc2)c1)C(C)C`, the outcome was inactive. On the same count and under the same terms, with `COCCOCCOCCOC` the entry was “inactive”; with `CCCCCCc1ccc(O)cc1O`, “inactive”. On the same count and under the same terms, with `O=C(O)CC(O)C(=O)O` (stereo not given) the entry was “inactive”.

Regarding `CC(C)=CCCC(C)=CC=O`, the AC50 was 162 µM (active).

For `O=C(OC[C@H]1O[C@@H](OC(=O)c2cc(O)c(O)c(OC(=O)c3cc(O)c(O)c(O)c3)c2)[C@H](OC(=O)c2cc(O)c(O)c(OC(=O)c3cc(O)c(O)c(O)c3)c2)[C@@H](OC(=O)c2cc(O)c(O)c(OC(=O)c3cc(O)c(O)c(O)c3)c2)[C@@H]1OC(=O)c1cc(O)c(O)c(OC(=O)c2cc(O)c(O)c(O)c2)c1)c1cc(O)c(O)c(OC(=O)c2cc(O)c(O)c(O)c2)c1`, the compound was classed as inactive. On the same count and under the same terms, the value for `CC(C)=CCC/C(C)=C/CO` was “inactive”; that for `COc1ccc(/C=C/S(=O)(=O)NC(=O)c2ccc(C)cc2Cl)cc1` was “inactive”. Regarding `CCOC(=O)COc1ccc2c(c1)CC(NCC(O)c1cccc(Cl)c1)CC2` (stereo not given), the AC50 was 33 µM (active). Same read-out and setting: the value for `CCOC(=O)c1ccc(C2CCC(NC[C@H](O)COc3ccc(O)c(NS(C)(=O)=O)c3)CC2)cc1` (stereo not given in full) was 51.8 µM (active).

In the case of `CNCc1ccc(NC(=O)c2c[nH]c3c2C(=O)CCC3)cc1`, the outcome was inactive. The same measure, in the same setting: the value for `CC(O)CN(CCN(CC(C)O)CC(C)O)CC(C)O` (stereo not given) was “inactive”.

For `CC(=O)OCCC(C)C`, the outcome was inactive. Still for that read-out and setting: the value for `CCOC(=O)CC(CC(=O)OCC)(OC(C)=O)C(=O)OCC` was “inactive”; that for `Cn1cnc([N+](=O)[O-])c1Sc1ncnc2nc[nH]c12` was “inactive”. Same read-out and setting: with `O=c1[nH]c2ccc(S(=O)CCN3CCC(Cc4ccc(F)cc4)CC3)cc2o1` (stereo not given) the entry was “inactive”; with `COc1cccc(-c2ccc(/C=C\CN3CCCCCC3)cc2Cl)c1`, “inactive”.

In the case of `Oc1ccc2c(c1)-c1ccccc1C2`, the half-maximal activity concentration (AC50) was 44.4 µM (active).

As to `C1=CCCC=CCCC=CCC1`, the compound was called inactive. On the same count and under the same terms, the value for `CN(C)c1ccc(Cc2ccc(N(C)C)cc2)cc1` was “inactive”; that for `CC[C@H]1OC(=O)[C@H](C)[C@@H](O[C@H]2C[C@@](C)(OC)[C@@H](O)[C@H](C)O2)[C@H](C)[C@@H](O[C@@H]2O[C@H](C)C[C@H](N(C)C)[C@H]2O)[C@](C)(O)C[C@@H](C)C(=O)[C@H](C)[C@@H](O)[C@]1(C)O` was “inactive”.

Take `Clc1nc(Cl)c(Cl)c(Cl)c1Cl`: the compound was called inactive. For `O=c1n(CC2CO2)c(=O)n(CC2CO2)c(=O)n1CC1CO1` (stereo not given), the AC50 was 44.5 µM (active). In the case of `Nc1nc2ncc(CNc3ccc(C(=O)N[C@@H](CCC(=O)O)C(=O)O)cc3)nc2c(=O)[nH]1`, the compound was called inactive. On the same count and under the same terms, the value for `CN(C)c1ccc(N=NS(=O)(=O)O)cc1` was “inactive”; that for `CCOCCO` was “inactive”. The same measure, in the same setting: the value for `CCNc1ccccc1` was “inactive”; that for `CC(=O)OC[C@H]1O[C@@](COC(C)=O)(O[C@H]2O[C@H](COC(C)=O)[C@@H](OC(C)=O)[C@H](OC(C)=O)[C@H]2OC(C)=O)[C@@H](OC(C)=O)[C@@H]1OC(C)=O` was “inactive”. As to `Cc1[nH]cnc1C[C@H]1CCc2c(C)c3ccccc3n2C1=O`, the AC50 was 29.7 µM (active). Regarding `CCCCCCCCO`, the result was inactive. `CC(C)c1cccc(C(C)C)c1N1C(=O)c2ccc(O)cc2C1=O`: the AC50 is 56 µM (active). Consider `O=C1CCC(N2C(=O)c3ccccc3C2=O)C(=O)N1` (stereo not given), for which the result was inactive.
